Assay outcomes: PubChem BioAssay, National Center for Advancing Translational Sciences (NCATS)
LASV entry inh: Lassa virus entry inhibition. Lassa virus pseudotype entry inhibition, cell reporter. Potency, µM (series often up to 37.9 µM), for the others: top-dose activity change, negative = inhibition, hits mostly inhibitors. 300,000 compounds, 1.2% hits; calls by dose curve; tested in HEK293 cells; note: potency is the fitted concentration of half-maximal effect; nearly all actives have a fitted effect of over 50% in size
MARV entry inh: Marburg virus entry inhibition; Marburg virus pseudotyped entry inhibition, cell reporter; Potency, µM (highest dose often 37.8 µM), without a hit: top-dose activity change, negative = inhibition, usual class: inhibitors; 300,000 compounds, 1.8% hits; calls by dose curve; tested in HEK293 cells; note: potency is the fitted concentration of half-maximal effect
Pf growth 48h: inhibits P. falciparum growth in the first generation, 48 h; P. falciparum luciferase growth in erythrocytes, 48 h; Potency, µM (titrated, usually from 28.7 µM), for the others: at the top dose activity change, negative = inhibition, actives largely listed as inhibitors; 310,000 compounds, 5.9% hits; AID 504832; note: potency is the fitted concentration of half-maximal effect
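Here the parasites carry a stable luciferase gene and grow inside erythrocytes in Albumax-based RPMI medium with compound for one erythrocytic cycle. Activity is scored as loss of luminescent signal.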
HCMV antiviral: inhibitors of human cytomegalovirus; activity change, negative = inhibition, % at 57.5 µM; HFF cells, HCMV-luciferase reporter, 72 h; hits give low values; AID 1259415; 410,000 compounds, 4.5% hits; in the data active = activity change below about -60%; inconclusive = no clear call, values can overlap the other calls; inactive = above about -39%
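HFF cells seeded 16 h at 37C, treated with compounds, infected with luciferase-reporter HCMV at MOI 1 PFU/cell; luciferase read at 72 h post infection, normalized to buffer-only and Salinomycin controls.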
Pf growth 96h: P. falciparum growth inhibition at 96 hour, primary screen for plastid delayed-death inhibitors | Potency, µM (highest dose often 28.7 µM), for the others: top-dose activity change, negative = inhibition, hits mostly inhibitors | P. falciparum luciferase reporter growth, 96 h | 320,000 compounds, 6.9% hits; note: potency is the fitted concentration of half-maximal effect
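Readout is luminescence from an integrated firefly luciferase in P. falciparum. Red cells, 2% hematocrit and 0.05% parasitemia final, were cultured with compound through two parasite generations (96 hours) at 37 C, 5% CO2.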
HCV inh: inhibitors of hepatitis C virus infection | Huh7.5.1 HCVcc-Cre infection, luciferase reporter, 44 h | Potency, µM (highest dose often 41.8 µM), for the others: at the top dose activity change, negative = inhibition, most hits filed as inhibitors | 340,000 compounds, 3.4% hits; note: potency is the fitted concentration of half-maximal effect
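Antiviral activity was scored by luciferase reporter output from cells infected with HCVcc-Cre (~0.5 moi) in presence of compound, 44 h infection period, cells seeded 1,000/well 4 h prior.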
* hit, by the source's call; ! = not confirmed by another sample; [ ] = dose if it differs, or a comment. Compounds with a hit are over-represented: about 14% of the library has one in this group of screens. Unless noted, calls come from the whole dose curve; as a rule, active = well fitted inhibition curve with a large enough effect; inconclusive = small, poorly fitted or top-dose-only effect, or another doubt; inactive = no such curve, though single readings can be large or run the other way. % is set by controls: 0 for no effect and ±100 for the full control effect.

Results for Cc1ccc(N2C(=O)c3n[nH]c(C)c3C2c2ccccc2Cl)cc1 (stereo not drawn) ?
LASV entry inh: -20%[46.1 µM]; MARV entry inh: 4%[46.1 µM]; HCMV antiviral: inconclusive

How did CCC(=O)c1ccc(OCC(=O)N2CCN(S(=O)(=O)c3ccc(Cl)s3)CC2)cc1 do in these assays?
Pf growth 48h: inconclusive; HCMV antiviral: -13; Pf growth 96h: 10µM*; HCV inh: inconclusive

What do the screens show for `CC(C)OCCCN1C(=O)c2[nH]nc(-c3ccccc3O)c2C1c1ccccc1F` (stereo not drawn)?
LASV entry inh: inconclusive; MARV entry inh: inconclusive; HCMV antiviral: -12

How did O=c1cc(Cl)c(-c2ccccc2)nn1Cc1ccc(Cl)cc1 do in these assays?
LASV entry inh: -24%; MARV entry inh: -1%; Pf growth 48h: inconclusive; HCMV antiviral: -64*; Pf growth 96h: 0%; HCV inh: 3%

Results for CCCC(=O)Nc1ccc2oc(-c3ccncc3)nc2c1 ?
LASV entry inh: 14%; MARV entry inh: 23%; Pf growth 48h: 18%; HCMV antiviral: -11; Pf growth 96h: inconclusive; HCV inh: -18%

How did O=C(c1nn2c(C(F)(F)F)cc(-c3cccs3)nc2c1Cl)N1CCCc2ccccc21 do in these assays?
LASV entry inh: inconclusive; MARV entry inh: inconclusive; Pf growth 48h: 28%; HCMV antiviral: inconclusive; Pf growth 96h: 10µM*; HCV inh: 9%

Results for COC(=O)C[C@H](NC(=O)Cn1cnc2c(NCc3ccccc3)ncnc21)C(=O)OC ?
HCMV antiviral: 39; HCV inh: 6%

What do the screens show for `CNc1cccc(-c2cccc(C(=O)N3CCOCC3)c2)n1`?
HCMV antiviral: 37

Results for CCCc1nn2c(=O)cc(COC(=O)c3ccccc3NC(=O)c3cccs3)nc2s1 ?
LASV entry inh: -20%[46.1 µM]; HCMV antiviral: 14

How did CCCN(C(=O)CSc1nc2c(cnn2-c2ccccc2)c(=O)[nH]1)C1CCS(=O)(=O)C1 (stereo not drawn) do in these assays?
LASV entry inh: 0%; MARV entry inh: -3%; Pf growth 48h: 9.3µM*; HCMV antiviral: 31; Pf growth 96h: inconclusive; HCV inh: 1%

What do the screens show for `O=[N+]([O-])c1ccc(Oc2cccc3cccnc23)c([N+](=O)[O-])c1`?
LASV entry inh: inconclusive; MARV entry inh: inconclusive; Pf growth 48h: 10µM*; HCMV antiviral: -69*; Pf growth 96h: 13µM*; HCV inh: -24%

What do the screens show for `COc1ccc(NC(=O)COC(=O)c2c3c(nc4ccccc24)CCCC3)cc1`?
LASV entry inh: inconclusive; MARV entry inh: inconclusive; Pf growth 48h: inconclusive; HCMV antiviral: -28; Pf growth 96h: inconclusive; HCV inh: inconclusive

How did CN1C2CCC1CC(OC(c1ccccc1)c1ccccc1)C2 (stereo not drawn) do in these assays?
MARV entry inh: 5µM*; Pf growth 48h: 12µM*; HCMV antiviral: -32; Pf growth 96h: 9.5µM*!; HCV inh: inconclusive

What do the screens show for `CCOc1ccc(N2C(=O)C3=C(C(c4ccc(Cl)cc4)=NCCN3)C2c2cccnc2)cc1` (stereo not drawn)?
LASV entry inh: inconclusive; MARV entry inh: 11µM*; Pf growth 48h: 16%; HCMV antiviral: -31; Pf growth 96h: -28%; HCV inh: inconclusive

How did CCOC(=O)c1ccc(N2CCN(c3ccccc3F)CC2)c(NC(=O)Nc2ccccc2)c1 do in these assays?
LASV entry inh: inconclusive; MARV entry inh: inconclusive; Pf growth 48h: 13µM*; HCMV antiviral: 8; Pf growth 96h: inconclusive; HCV inh: -9%

What do the screens show for `COc1ccc(CNC(=O)Cc2c(C)c3c(cc(C)c4c(C)c(C)oc43)oc2=O)cc1OC`?
LASV entry inh: 29%[46.1 µM]; MARV entry inh: 22%[46.1 µM]; HCMV antiviral: 0

How did COc1ccccc1C1N(c2ccc(Cl)cc2)C(=O)C2CCCN21 (stereo not drawn) do in these assays?
LASV entry inh: inconclusive; MARV entry inh: 4.6µM*; Pf growth 48h: -29%; HCMV antiviral: -75*; Pf growth 96h: 41%; HCV inh: -19%

Results for C=CCN=C1NN=C(c2cc(C)n(CC=C)c2C)CS1 ?
LASV entry inh: inconclusive; MARV entry inh: inconclusive; Pf growth 48h: -74%; HCMV antiviral: -88*; Pf growth 96h: -98%; HCV inh: inconclusive

Results for Cc1ccc(C)c(CN2C(=O)c3ccccc3S(=O)(=O)c3ccc(C(=O)N4CCCC4)cc32)c1 ?
LASV entry inh: -18%[46.1 µM]; MARV entry inh: inconclusive; HCMV antiviral: -30

Results for Cc1ccc(NC(=O)c2ccc3c(c2)NC(=O)c2ccccc2S3)c(Cl)c1 ?
MARV entry inh: -7%[46.1 µM]; HCMV antiviral: -23

Results for CCCn1cc(S(=O)(=O)c2cccc(Cl)c2)c(=O)c2cc(F)c(N3CCN(CC)CC3)cc21 ?
LASV entry inh: 1%[46.1 µM]; HCMV antiviral: -37

How did N#CCCN(C(=O)COC(=O)c1nc(Cl)ccc1Cl)c1ccccc1 do in these assays?
LASV entry inh: inconclusive; MARV entry inh: 18%; Pf growth 48h: 19%; HCMV antiviral: -19; Pf growth 96h: 39%; HCV inh: 10%

Results for Cc1cc2c(c(=O)o1)[C@H]1O[C@](c3ccsc3)(Cc3ccccc31)O2 ?
MARV entry inh: 10%[14.2 µM]

Results for O=C(Cn1c(=O)n(Cc2ccc(F)cc2)c(=O)c2sc3ccccc3c21)NCc1ccccc1 ?
LASV entry inh: 3%[46.1 µM]; MARV entry inh: -13%[46.1 µM]; HCMV antiviral: 5

How did O=C(Nc1cc(Cl)ccc1N1CCOCC1)C1=COCCO1 do in these assays?
LASV entry inh: -13%; MARV entry inh: inconclusive; Pf growth 48h: 3%; HCMV antiviral: 10; Pf growth 96h: -6%; HCV inh: inconclusive

Results for CN(C)C1=NC[C@H](Cc2ccccc2)N1CCc1cccc(F)c1 ?
Pf growth 48h: inconclusive; HCMV antiviral: inconclusive; Pf growth 96h: inconclusive; HCV inh: 2%

What do the screens show for `CCOc1ccc(S(=O)(=O)Nc2cnc3ccccc3c2)cc1`?
LASV entry inh: inconclusive; MARV entry inh: -28%[46.1 µM]; Pf growth 48h: 6%; HCMV antiviral: -79*; Pf growth 96h: -24%; HCV inh: 1.8µM*

How did CC(=O)c1cc(C(=O)N2CCc3c([nH]c4ccccc34)C2CC(C)C)[nH]n1 (stereo not drawn) do in these assays?
LASV entry inh: inconclusive; MARV entry inh: inconclusive; Pf growth 48h: inconclusive; HCMV antiviral: 8; Pf growth 96h: 9.3µM*; HCV inh: 4%

How did O=C(c1ccc(-c2cccc([N+](=O)[O-])c2)o1)N1CCN(c2ccc([N+](=O)[O-])cc2)CC1 do in these assays?
LASV entry inh: -30%; MARV entry inh: inconclusive; Pf growth 48h: inconclusive; HCMV antiviral: -61*; Pf growth 96h: inconclusive; HCV inh: inconclusive

What do the screens show for `O=C(C1CCCCC1)N(Cc1cccnc1)c1nc2c(F)cc(F)cc2s1`?
LASV entry inh: -2%[46.1 µM]; HCMV antiviral: 0

What do the screens show for `CC1=C(C(=O)NCc2cccc(F)c2)C2(CCCCC2)OC1=O`?
LASV entry inh: 14%[46.1 µM]; HCMV antiviral: -7
